Assay results as given in PubChem BioAssay (NCATS).
Where “and” joins values, the source holds several entries; their conditions need not be identical. Equal entries are not always repeated. Records with an inconclusive call do not appear. Entries that show only a call come without a potency. A number with no mark means an inactive call. Calls of active or inactive are those of the source. Calls come from the whole dose curve; as a rule, active = well fitted cell-killing curve with a large enough effect; inconclusive = small, poorly fitted or top-dose-only effect, or effect the other way; inactive = no such curve, though single readings can be large or run the other way.

Test: Viability qHTS for spleen associated tyrosine kinase inhibitor (SYKi) drug resistant MV4-11 cells (AID 1963824); note: nearly all actives have a fitted effect of over 35% in size
Settings: SYKi-resistant MV4-11 viability, CellTiter-Glo, 72 h; series mostly up to 45 µM
Source text: Department of Medicine, Hematology/Oncology
University Hospital Frankfurt, Germany.
Trials have shown promising clinical activity of the selective SYK inhibitor entospletinib in patients with high expressing HOXA9/MEIS1 acute leukemias. As the development of resistance mechanisms is a common problem in the use of targeted drugs, we performed a chemical library screen to identify drug sensitivities in SYK inhibitor resistant AML cells. […] Glucocorticoids are potent immunosuppressants which work in part by inhibiting the transcription of cytokine genes.
Described herein is a viability screen to look for activity in the SYK inhibitor drug resistant cell line against four NCATS compound libraries (MIPE 5.0, NPC, NPACT, and Kinase) totaling 11372 compounds. Active hits were reacquired for confirmation and further secondary assay testing.
SEQUENCE No. (e.g., 1, 2, 3, etc.); […] (e.g., Cells, Incubation, Reagent, etc.); VALUE; DESCRIPTION.
1; Media; 2uL; white, solid-bottom Corning assay plate.
2; Compounds; 23nL; Echo acoustic dispenser.
3; Cell; 5uL; 500 cells per well.
4: Incubation; 72hr; 37 C, 5% CO2, 95% humidity.
5; Reagent; 3uL; CellTiter-Glo reagent (Promega).
6; Incubation; 10min; room temperature.
7; Detection; Luminescence; ViewLux plate reader (PerkinElmer).
NOTES (numbers refer to Sequence numbers above
1. Quantitative high-throughput screening (qHTS) of small molecule compounds was conducted on drug resistant SYKi MV4-11 cell line.
2. Twenty-three nanoliter of small molecule compounds were added to each assay plates using the Echo acoustic dispenser (Beckman Coulter).
3. Cells were seeded into the assay plates at a final density of 500 cells in 5uL of media per well using the Multidrop Combi dispenser.
4. Plates were covered with stainless steel gasketed lids and incubated for 72 hours at standard cell culture conditions.
5. Viability was assessed by adding 3uL of CellTiter-Glo detection reagent (Promega).
6. Plates were covered with gasket lids and incubated for 10 minutes at room temperature.
7. Luminescence was measured on a ViewLux plate reader (PerkinElmer).
Potency is the fitted concentration of half-maximal effect.

| Structure (SMILES) | viability, % of control | Potency |
| --- | --- | --- |
| C[C@@H]1O[C@@H](O[C@H]2[C@H](O)[C@@H](O)[C@H](OC[C@H]3O[C@@H](OC(=O)[C@]45CCC(C)(C)C[C@H]4C4=CCC6[C@@]7(C)C[C@H](O)[C@H](O[C@@H]8O[C@H](CO)[C@@H](O)[C@H](O)[C@H]8O)[C@@](C)(C(=O)O)C7CC[C@@]6(C)[C@]4(C)CC5)[C@H](O[C@@H]4O[C@H](CO)[C@@H](O)[C@H](O)[C@H]4O)[C@@H](O)[C@@H]3O)O[C@@H]2CO)[C@H](O)[C@H](O)[C@H]1O (stereo not given in full) | 87% [at 9.25 µM] | – |
| CN1CC(=O)NC1=N | – | inactive |
| CCN(Cc1ccncc1)C(=O)C(CO)c1ccccc1 (stereo not given) | – | inactive |
| CN1CCN(c2ncc(-c3cc(Cl)cc(Cl)c3Cl)c(N)n2)CC1 | – | 16.6 µM (active) |
| COC(=O)[C@H]1[C@@H](O)[C@@]2(O)c3c(OC)cc(O[C@@H]4O[C@@H]([C@@H](O)CO)CO[C@H]4OC)cc3O[C@@]2(c2ccc(OC)cc2)[C@@H]1c1ccccc1 | – | 1.66 µM (active) |
| COc1cc(NS(=O)(=O)c2ccc(N)cc2)ncn1 | – | inactive |
| O=S(c1cc(Cl)cc(Cl)c1O)c1cc(Cl)cc(Cl)c1O | – | inactive |
| CC[C@]12C=CCN3CC[C@@]4(c5cc([C@@]6(C(=O)OC)C[C@H]7C[C@@H](C(C)(F)F)CN(Cc8c6[nH]c6ccccc86)C7)c(OC)cc5N(C)[C@H]4[C@@](O)(C(=O)OC)[C@@H]1OC(C)=O)[C@@H]32 | – | 0.0494 µM (active) |
| C=C1[C@@H]2CC[C@@]3(C)[C@H](c4ccoc4)OC(=O)C[C@]13O[C@H]1CC(=O)C(C)(C)[C@H](C(O)C(=O)OC)[C@]12C (stereo not given in full) | – | inactive |
| O=S(=O)(O)NC1CCCCC1 | – | inactive |
| COc1cc(/C=C/c2cc(O)cc(O[C@@H]3O[C@H](CO)[C@@H](O)[C@H](O)[C@H]3O)c2)ccc1O | – | inactive |
| COC1=CC(=O)O[C@@H](/C=C/c2ccccc2)[C@@H]1O | – | inactive |
| CCN1CCCC(OC(=O)C(c2ccccc2)c2ccccc2)C1 (stereo not given) | – | inactive |
| Cc1cn(C[C@H](N)C(=O)O)c(=O)n(Cc2ccsc2C(=O)O)c1=O | – | inactive |
| NC(=S)N/N=C/c1cccnc1 | – | inactive |
| O=C(NCCO)c1cccc(-c2cc(Nc3ccc(OC(F)(F)F)cc3)ncn2)c1 | – | 5.8 µM (active) |
| C(#Cc1cccc(CN2CCOCC2)c1)CCN1CCCCC1 | – | inactive |
| CCCCN1C[C@H](O)[C@@H](O)[C@H](O)[C@H]1CO | – | inactive |
| CN(C)CC1CCn2cc(c3ccccc32)C2=C(C(=O)NC2=O)c2cn(c3ccccc23)CCO1 (stereo not given) | – | 0.411 µM (active) |
| CC1(C)[C@@H](OC(=O)CCC(=O)O)CC[C@]2(C)[C@H]3C(=O)C=C4[C@@H]5C[C@@](C)(C(=O)O)CC[C@]5(C)CC[C@@]4(C)[C@]3(C)CC[C@@H]12 | – | inactive |

| Structure (SMILES) | viability, % of control | Potency |
| --- | --- | --- |
| C[C@H](Nc1ncnc2nc[nH]c12)c1cc2cccc(Cl)c2c(=O)n1-c1ccccc1 | – | 5.8 µM (active) and 6.61 µM (active) |
| COc1cc2ncnc(-n3nc(-c4ccccn4)nc3N)c2cc1OC | – | 2.63 µM (active) |
| CC(C)OC(=O)C(C)(C)Oc1ccc(C(=O)c2ccc(Cl)cc2)cc1 | – | inactive |
| Cc1ccsc1/C=C/C1=NCCCN1C | – | inactive |
| Oc1ccc(CNc2ccccc2F)c2cccnc12 | – | 4.61 µM (active) |
| CN(Cc1cnc2nc(N)nc(N)c2n1)c1ccc(C(=O)N[C@@H](CCC(=O)O)C(=O)O)cc1 | – | 10.6 nM (active) and 46.8 nM (active) |
| Cc1c(NC(=O)c2cccnc2)c(=O)n(-c2ccccc2)n1C | – | inactive |
| C=C(COC(=O)C(C)C)C1Oc2cc(C(C)=O)ccc2C1OC(=O)C(C)C (stereo not given) | – | inactive |
| NCC(CNc1nc(Nc2cccc(NC(=O)N3CCCC3)c2)ncc1I)C(=O)c1cccs1 (stereo not given) | – | 0.231 µM (active) |
| O=c1ccn(C2OC(CO)C(O)C2O)c(=O)[nH]1 (stereo not given) | – | 2.06 µM (active) |
| CC12CC3CC(C)(C1)CC(N)(C3)C2 | – | 3.76 µM (active) |
| CCN(CC)CCOc1ccc(/C(=C(\Cl)c2ccccc2)c2ccccc2)cc1 | – | 10.6 µM (active) and 10.3 µM (active) |
| Cc1cc(Cn2cnc3c2CC(C(=O)O)N(C(=O)C(c2ccccc2)c2ccccc2)C3)ccc1N(C)C (stereo not given) | – | inactive |
| CCCCCCCCCCCCC/C=C/[C@@H](O)[C@H](CO)N(C)C | 82.6% [at 4.97 µM] | – |
| CC#C[C@@H](CC(=O)O)c1ccc(OCc2cccc(-c3ccc(C(F)(F)F)cc3)c2)cc1 | – | 16.6 µM (active) |
| CCNC(=O)CCC/C=C\C[C@@H]1[C@@H](/C=C/C(O)CCc2ccccc2)[C@@H](O)C[C@@H]1O (stereo not given in full) | – | 14.8 µM (active) |
| C[C@@H](NC(=O)c1ncnc(N)c1Cl)c1ncc(C(=O)Nc2cc(C(F)(F)F)c(Cl)cn2)s1 | – | 16.6 µM (active) |
| C[C@@H]1O[C@@H](O[C@H]2[C@H](OC(=O)[C@]34CCC(C)(C)C[C@H]3C3=CCC5[C@@]6(C)C[C@H](O)[C@H](O[C@@H]7O[C@H](CO)[C@@H](O[C@@H]8O[C@H](CO)[C@@H](O)[C@H](O)[C@H]8O)[C@H](O)[C@H]7O)[C@@](C)(CO)C6[C@H](O)C[C@@]5(C)[C@]3(C)C[C@H]4O)OC[C@H](O)[C@@H]2O)[C@H](O)[C@H](O)[C@H]1O[C@@H]1OC[C@@H](O)[C@H](O[C@@H]2OC[C@](O)(CO)[C@H]2O)[C@H]1O (stereo not given in full) | 108% [at 9.25 µM] | – |
| CCCNC(=O)[C@H]1O[C@@H]1C(=O)N[C@H](C(=O)N1CCC[C@H]1C(=O)OC)C(C)CC (stereo not given in full) | – | 0.934 µM (active) |
| C/C(=C\CO[C@@H]1O[C@H](CO[C@H]2OC[C@](O)(CO)[C@H]2O)[C@@H](O)[C@H](O)[C@H]1O)C(C)(C)O | – | inactive |
